Experimental data reported in the supplement of paper PMC10681739.

Tests used:
ETS1 [1] = molecular target: T1, ETS1 (UniProt P14921); assay: ETS1 binding intensity (PBM fluorescence), ETS1 alone (arbitrary fluorescence units); higher = stronger binding; settings: ETS1 concentration 1 nM; RUNX1 concentration 0 nM
T1 sequence: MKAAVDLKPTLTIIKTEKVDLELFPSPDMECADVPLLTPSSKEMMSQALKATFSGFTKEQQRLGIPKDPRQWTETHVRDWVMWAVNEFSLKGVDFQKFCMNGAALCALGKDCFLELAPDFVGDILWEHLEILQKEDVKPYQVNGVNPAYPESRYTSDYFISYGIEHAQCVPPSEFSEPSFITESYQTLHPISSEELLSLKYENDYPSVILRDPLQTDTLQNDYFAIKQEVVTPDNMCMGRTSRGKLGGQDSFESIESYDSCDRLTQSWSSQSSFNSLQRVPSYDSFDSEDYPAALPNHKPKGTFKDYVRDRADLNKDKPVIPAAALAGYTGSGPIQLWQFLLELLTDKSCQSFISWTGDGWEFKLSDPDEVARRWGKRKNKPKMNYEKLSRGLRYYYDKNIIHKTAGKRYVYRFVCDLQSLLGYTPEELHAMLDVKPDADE

RUNX1 [2] = molecular target: RUNX1 (UniProt Q01196); assay: RUNX1 binding intensity (PBM fluorescence), RUNX1 alone (arbitrary fluorescence units); higher = stronger binding; settings: RUNX1 concentration 2 nM; ETS1 concentration 0 nM
Sequence of RUNX1 (Q01196 whole entry): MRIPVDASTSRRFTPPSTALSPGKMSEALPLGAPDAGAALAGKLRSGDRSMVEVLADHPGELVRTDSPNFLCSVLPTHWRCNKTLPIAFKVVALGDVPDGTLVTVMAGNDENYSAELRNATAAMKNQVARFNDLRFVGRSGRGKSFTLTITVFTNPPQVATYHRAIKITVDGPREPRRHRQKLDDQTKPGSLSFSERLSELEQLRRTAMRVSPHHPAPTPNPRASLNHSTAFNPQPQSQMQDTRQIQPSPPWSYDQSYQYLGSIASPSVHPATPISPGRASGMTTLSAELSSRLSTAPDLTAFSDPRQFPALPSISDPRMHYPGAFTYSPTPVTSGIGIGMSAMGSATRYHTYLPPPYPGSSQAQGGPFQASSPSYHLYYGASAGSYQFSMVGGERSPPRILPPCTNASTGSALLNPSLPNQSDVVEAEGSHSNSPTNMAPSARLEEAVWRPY
Procedure: (§1)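 Cooperative gcPBM on 36-bp genomic probes with neighbouring ETS1 and RUNX1 sites. Recombinant human RUNX1 (2 nM) was incubated alone or with ETS1 (25 nM) and detected with anti-RUNX1 antibody plus Alexa488 secondary. Values are medians over 4 replicate spots; the RUNX1+ETS1 data were normalised to the RUNX1-only data. The probes sit in constant array flanks that are not printed.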

ETS1 [3] = molecular target: T1, ETS1; assay: ETS1 binding intensity (PBM fluorescence) in presence of RUNX1, normalised to ETS1-only experiment (arbitrary fluorescence units); higher = stronger binding; settings: ETS1 concentration 1 nM; RUNX1 concentration 25 nM
RUNX1 [4] = molecular target: RUNX1 (UniProt Q01196); assay: RUNX1 binding intensity (PBM fluorescence) in presence of ETS1, normalised to RUNX1-only experiment (arbitrary fluorescence units); higher = stronger binding; settings: RUNX1 concentration 2 nM; ETS1 concentration 25 nM
Procedure: as §1
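Throughout, for RUNX1 binding intensity (PBM fluorescence) in presence of ETS1, normalised to RUNX1-only experiment: Full-length recombinant human ETS1 or RUNX1 bound to double-stranded 36-bp genomic probes on microarrays, detected by protein-specific primary antibody and Alexa488 secondary, spot fluorescence as median of four replicate spots.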
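Throughout, for RUNX1 binding intensity (PBM fluorescence), RUNX1 alone: Full-length recombinant human RUNX1 bound to double-stranded 36-bp genomic probes on a high-density microarray, scored as Alexa488 fluorescence per spot via anti-RUNX1 antibody, median of four replicate spots.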

Sequence	ETS1 binding intensity (ETS1 [1])	RUNX1 binding intensity (RUNX1 [2])	ETS1 binding intensity (ETS1 [3])	RUNX1 binding intensity (RUNX1 [4])
TGGGGCCCGGAAGCGCTGGCGCCTTGCGGCCAGAAG	1500	707	3180	952
GCGGCGAACCGGACGCCCCAACCACCCGCCCCCCAC	1710	987	1470	1060
CTAACCCTTCTCTTCCTGCAAAAACCACAACAAAGG	640	2250	1720	3580
CAGCAAAAGGCAGGATGTGGTTAAAACTGTGCTCTG	4320	1110	29000	17100
GGTTCTCTAGGGAGAGGATGTGGGTTTGTCTCTGGG	1820	791	6540	1570
TGGCTTATCCTAACAGGAAGTGGTTTATCTGATCCT	16100	767	31300	2390
GAGTTCTAGACTACAGGATGTGGTTAGAAGAAAAGA	4670	837	56900	4800
GTGAATGAGGGGGAAGGAAGTGGTTTGGAAAAATAC	1890	949	2790	962
TGAAGCCATGGTTTCCTGTCTGCGGCTCAGATCAAG	1020	717	1600	1490
GGCAGCAAGAAAGGAAATAGTGTGGTTGGGTGGAGA	1050	846	1640	1010
CCTCCCACCTTGGCAGGAAGCGGTTTATCAGATTAA	4250	810	7770	2280
AGCTTGCTTCCTGTCCCCAAAACCCACAGCACACGG	688	893	1120	2590
TCCCCCACTTCCTGGCAGCAGCAGTGTGGTGAGGAG	845	879	996	2160
GTAAAAGAGGAAGTAACACCTCCTTGCGGTTGAGAC	1450	1020	6840	3280
AGCTGAAGGGCAGGATGTGGTTTCAGCATTCGGTGA	3090	791	16400	5290
GCACCCTTCCTGCTTCCCACAGTGTGGTATAAGAGG	412	965	475	1560
CATGACGAAGGGGAAGGATGTGGTTTGAGGGCAGCA	774	847	8460	1310
GCCCGCGGCTCCGGAAGCGGCTGCGGCCCCGACCGG	3000	678	3860	1040
CAGAAACATCCCTCCTGCCGCCGCTTTGTGGTACCA	378	983	526	925
CCCCTGCCCCTTCCTGGAAGGCTGCGGTGTAACACC	435	978	704	1780
CCCGCCACTTCCCTGCCTCTGCGGGAGCCCCCCAGC	573	938	545	1430

Sequence	ETS1 binding intensity (ETS1 [1])	RUNX1 binding intensity (RUNX1 [2])	ETS1 binding intensity (ETS1 [3])	RUNX1 binding intensity (RUNX1 [4])
CGAGATCCTGGCCACGGATGCGGTGGCCGCGCCTCT	414	795	660	975
GCTCCTCCCGGATATAAAGCCCCAAACCACGCCACT	724	1140	1610	1410
GAGGAGATTTCCGGCCCCCATCCCCGCAGCGACCTT	1690	762	1990	1820
TGTTTTTGTTTCCGTTTACAAACCACAACAAAGGTG	736	2390	1620	4730
GAGCAGGAAGCACCCCCAGCACAGGCCTGCGGTGAG	438	741	1350	911
TTTATCATGAATGCAGGATGTGGGCAAACTCGCATC	2340	749	6100	1060
TCCCCGGCAGCTTCCTCGCCCCGACCGCAGTGTTCC	368	1780	798	1570
CCTGCCTGAGGCAGGAAGCCGCAGCTGAGGGACGGC	2980	761	5390	1280
TGCGCCGGGAGGAAGGGCTCCAAAACCACAGGGCGG	411	900	1400	927
GCTCCCTGGACAGGATGTGGTGCCGAGTAAACAGCT	4470	645	5380	1410
CTCGTGGGTGCCGGAAGTGGAGGCGGTTGGTGGGGT	15200	707	15900	1410
AGCCCCTACCACTTCCCCCCACAGCAGTTCTGAGAT	720	1410	755	2250
ACCCACTTCCTGTTAGAGCATCTTTGCAACCACAGG	2010	933	3230	3000
ATACCGGCGCATCCGGATTTTGAAGCCGCAGTGGAC	728	673	774	1200
AAAGTTGTATAGTGAGGATGTGGTCAAGAACTCACC	577	1010	4380	1180
AGCGCTTCCTGGCTCCGGCCCCGCCCCTGCGGTCGG	484	942	1110	1880
GTTCTCCACATCCTGTTCCGTAGCTGTGGTGCACCG	1600	3060	1780	8880
CCCTACCTCTCCTTCCTGCCACAAGGGAAAGTCACT	508	1390	481	2550
TCTGCCGCCAGCCCATCCGCGACCGCATCCAGATCT	346	1250	653	1210
GCAGCATTTCCTGACTTCTTCGCCCCTGTGGTTGCA	440	850	480	1690
GAAATCCATCACGGATGTGGGCTTTTTGCTCTCATT	1490	760	1620	1010

Sequence	ETS1 binding intensity (ETS1 [1])	RUNX1 binding intensity (RUNX1 [2])	ETS1 binding intensity (ETS1 [3])	RUNX1 binding intensity (RUNX1 [4])
CAACACAGGATGTGCAGTATTATACCGCAAAGCACT	1710	1150	6950	2070
AACGACAAACCGGAAGTATGGTTTGCCGCCTGAAGC	17000	754	19500	1620
TGCATGTGCAGCAGAGGAAACCACAAGTTATTCCCT	557	1110	1560	1600
AGGACCTAACACTCAGGAAGTGGTCAACCTTGCTGC	2760	897	3710	1420
CAGATCTGAAAGGGAAGTGGTTTCAAGAGGGTTCTT	967	729	1130	865
TACAGGAACTTCCTGCGCGGCTGCTGTGGTTGCGAG	794	684	1350	1680
CGGCAGGGAAGCAGGAAACCGCGAGTGGAGAAAGGG	1790	1160	3790	2170
AGATGCAGAACAGGAAGTGGTTTAGAAAGCCACTCT	8980	827	13700	2720
CCCACCCGGAAATGAGCCAACAGTGGTTTCGCCCCG	1590	782	2010	1380
GAGCCACCGGAAACGGAGCTGCGGCCGCGCCCCGCC	5340	747	7820	1650
CCCTCTCTTCTTCCTCCCCCACCACAAAAGTCACAG	550	2440	641	2280
GGTTCGCGGCTTCCGGGACATTTGTACCGCAGGGGG	960	759	2330	1510
CTGCCTTTCCTGCTAGGGTACAAACCACAGCCTTAG	369	1360	774	1640
TCCAGTGCCGCCGCCGGAAAACCGCAGCGGCGGCGG	887	5970	4530	10200
AATATACGGTGAGGATGTGGGCAAAAAACAAAGAGG	1060	809	1270	965
GCCATCCGCAGGACTCCGCGTTCTCGCGGTAAGTGG	384	736	464	883
GTTAGAGGAAGAGGAAGCGGTCAAGAGATCGTCACA	956	766	1280	1810
AGGAGAACTTCCGCCCTTACTATATTACCGCCGGTA	1180	737	1090	1520
TGGAAGCGGCTTCCGGGGTGAATGCGGTTGGATCGT	1150	1030	3990	3030
CCGCCGCGACACTTCCGGCGGCCACCACAGGGTATT	2700	727	3020	2500
GAACCACTTCCCTGAAACCATTTACCACATAAATCT	383	1510	904	2470

Sequence	ETS1 binding intensity (ETS1 [1])	RUNX1 binding intensity (RUNX1 [2])	ETS1 binding intensity (ETS1 [3])	RUNX1 binding intensity (RUNX1 [4])
CGGGTGGTGGCAGGATGTGGGTAGGGGGCCAGGCGA	2930	895	6860	2560
AGCTTCCTGTTTGGCCTTGCTGATGTCACCGCATTA	729	932	1090	2360
TCCGGAAATAGATAATATCTAGTTAAACCTCAAAAT	1540	786	2850	965
AGCGGCCGAAGGAAGTGACGTTTGCGGCAGTAAGGC	997	1130	1450	1300
GTGAGAGGAAGTGGGCGCTGGTTTAATGTGGTCAGC	1010	834	5410	2360
TCTTCAGGCGTCTTTCCGGTGGTGGTCGTTTTTGCT	1530	905	1330	1390
CAGCTGCTGACAGGAAAACCACAGTGGAAGGGGAAG	848	898	1550	1050
AAACTCCCCCACTTCCGCCCACAGCCCTCTGGGCTT	2010	984	2120	3490
ACACTGGCCGGAAGGGGCGGGACCGCGAGTTAAGAG	1280	791	2380	1320
AACAAACCGGATGGGGTTCCCACCCGCAATCTTGTC	1700	830	4570	1970
TGGGGAGGCAGGAAACGGGCCTTGTGGTTGGGGGGT	4210	770	16900	1020
GAGCTAGCCACTTCCTCCCCCACAACTACACCCAGG	814	976	914	3420
GCCTGTGGAGTTGCAGGATGTGGTTGGCGAAAAGAA	2130	905	7880	1360
ACCCTTCCTGGAGCATTGTCGCAGCAACCACAACAG	457	918	975	1200
CCGGGCTGCGGAAGGCGGGAACTCTGCGGTTCGCGG	484	861	2650	1090
TTGGTGACCTCTTCCTGTCCGCTGTGGTGTTGTTAC	1080	841	1240	2350
GACAGGAAGTGACCTCAATTTCCCCGGCCACAGAAA	2650	809	4280	1770
CACCCGCCCCCCGGAAGTGCCGGTGGTTGGGCTCCG	5120	703	7610	1540
